Results from PubChem BioAssay (NCI).
Compounds without any hit were thinned out: in the full panel of roughly 83,000, 20% have a hit.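 A percent growth of 40 corresponds to 60% growth inhibition; 0 means no net growth; -100 means all cells died. Active threshold: below 10.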 Values without a mark were called inactive. The source made the active and inactive calls.

Columns and labels:
Assay in all cases: NCI-60 one-dose screen, 48 h (100 = growth as untreated, 0 = no growth, -100 = all killed)
Details in all cases: 10 µM unless noted
[1] = test system: SR leukemia
[2] = test system: RPMI-8226 leukemia
[3] = test system: OVCAR-8 ovarian
[4] = test system: OVCAR-5 ovarian
[5] = test system: OVCAR-4 ovarian
[6] = test system: SK-OV-3 ovarian
[7] = test system: IGROV1 ovarian
[8] = test system: OVCAR-3 ovarian
[9] = test system: HS 578T breast
[10] = test system: NCI/ADR-RES ovarian
[11] = test system: T-47D breast
[12] = test system: BT-549 breast
[13] = test system: MDA-MB-435 melanoma
[14] = test system: SW-620 colon
[15] = test system: MCF7 breast
[16] = test system: HCT-116 colon
[17] = test system: HCC-2998 colon
[18] = test system: KM12 colon
[19] = test system: MDA-MB-468 breast

SMILES | growth [1] | growth [2] | growth [3] | growth [4] | growth [5] | growth [6] | growth [7] | growth [8] | growth [9] | growth [10] | growth [11] | growth [12] | growth [13] | growth [14] | growth [15] | growth [16] | growth [17] | growth [18] | growth [19]
COc1cc(-c2nc3cc(Cl)c(Cl)cc3[nH]2)ccc1OCc1nnc(-c2cccs2)o1 | 31.1% | 59.2% | 38% | 83.3% | 40.8% | 47.8% | 59.4% | 91.2% | 63.9% | 39.5% | 84% | 28.1% | 55.2% | 33% | 3.79% (active) | 29% | 43.9% | 71.5% | 46.4%
CCCCSc1nc(NCCc2c[nH]c3ccccc23)c(C#N)c(-c2ccc(OC)cc2)n1 | 5.98% (active) | 30.7% | 79.2% | 87% | 67.2% | 83.7% | 102% | 83.6% | 47% | 51.7% | 30.7% | 99.4% | 72.2% | 52.8% | 17.7% | 21.4% | 49.2% | 36.2% | 51.1%
C=C1CCC2C3(C)COC(c4cc(F)cc(F)c4)OC3CCC2(C)C1CC(O)C1=CCOC1=O (centres undefined) | 28.6% | 11% | 16.2% | 87% | 53.1% | 102% | 60.1% | 61.4% | 70.4% | 14.5% | 40.5% | -12.9% (active) | 60% | -44.2% (active) | 15.3% | -33.8% (active) | 45.8% | 60.5% | 70.7%
Cc1ccc(NC(=O)CN2CCN(c3ncnc4c3cnn4-c3ccccc3)CC2)cc1 | 52.6% | 75.8% | 71.4% | 98% | 82.9% | 112% | 81.3% | 103% | 77.7% | 79.5% | 78.9% | 85% | 94.2% | 99.9% | 74.2% | 76.3% | 102% | 89.9% | 87.1%
COc1ccc(Cc2nn(CC(=O)N/N=C/c3ccc(F)cc3)c(=O)c3c(C)noc23)cc1 | 53.2% | 64.7% | 38.6% | 55% | -35.8% (active) | -72.1% (active) | 39.7% | 47% | 23.1% | 38.4% | -14.1% (active) | 43.2% | 48.1% | 61.4% | 56.5% | 5.98% (active) | 39.3% | 73.1% | 63.2%
Cc1cccc(-c2nc(Nc3cccc(S(N)(=O)=O)c3)c3ccccc3n2)c1 | 33% | 38.3% | 2.28% (active) | 77.2% | 52.3% | 102% | 66.1% | 73.4% | 76.5% | 22.8% | 36.4% | 88.6% | 46.4% | 67.6% | 33.3% | -5.73% (active) | -1.53% (active) | 11.6% | 38.6%
NS(=O)(=O)c1ccc(N=Nc2c(O)n(CC(=O)Nc3ccccc3)c3ccccc23)cc1 | 18.5% | 42.7% | 11.3% | 74.5% | 57.3% | 25.2% | 38.9% | 20.8% | 52% | 64.3% | 60.8% | 25.5% | 9.55% (active) | -17.4% (active) | 14.9% | -45.3% (active) | 12.9% | 13.9% | 36.5%
C/C(=N\N=C\c1cc([N+](=O)[O-])ccc1Cl)c1ccc2c(c1)Nc1ccccc1S2 | 31.3% | 71.7% | 16.6% | 69.4% | -10.7% (active) | 40.4% | 40% | -4% (active) | 27.1% | 55% | 29.7% | 63% | 77.2% | 50% | 63.1% | 11.1% | 90.5% | 89.1% | 34.1%
CN(C)c1nc(NCCNS(=O)(=O)c2ccc(C3=Nc4c(N)nc(N)nc4NC(c4ccccc4)C3)cc2)nc(Nc2ccc(F)cc2)n1 (centres undefined) | 1.17% (active) | 4.93% (active) | 42.3% | 75.3% | 38.9% | 80.7% | 32.1% | 45.2% | 46.3% | 92.9% | 39.8% | 29.1% | 41.6% | 49.9% | 17.3% | 32.7% | 31.9% | 33.8% | -35.8% (active)
COc1cc(/C=C/C(=O)c2ccc(C)cc2)ccc1Oc1nc(Nc2ccc(F)cc2)nc(N(C)C)n1 | 3.88% (active) | -1.89% (active) | 38% | 79.1% | 39.4% | 79.4% | 57.8% | 52.4% | 41.7% | 38.1% | 15.4% | -30.1% (active) | 53.9% | 6.82% (active) | 11.9% | -80.3% (active) | 91.9% | 65.4% | 40.1%
CCCCn1c(O)c(N=Nc2nc(-c3cc4ccccc4oc3=O)cs2)c2cc(Br)ccc21 | 103% | 108% | 113% | 96.2% | 111% | 124% | 114% | 99.1% | 108% | 102% | 107% | 132% | 111% | 114% | 89.8% | 107% | 111% | 114% | 113%
Cc1cc(=O)oc2cc(OCCOc3ccc(/C=C/C(=O)Nc4ccccc4N)cc3)ccc12 | 26.1% | 1.06% (active) | 38.5% | 39.2% | 41.2% | 11.1% | 38.7% | 20.3% | 40.6% | 16.4% | 15.3% | -49.2% (active) | 42.7% | 27.4% | 5.65% (active) | 16.1% | 37.9% | 13.7% | -45% (active)
O=C1CC(Sc2n[nH]c(-c3ccncc3)n2)C(=O)N1c1ccc(Br)cc1 (centres undefined) | 97.4% | 94.1% | 105% | 105% | 110% | 108% | 112% | 114% | 111% | 111% | 94.5% | 122% | 104% | 101% | 99.8% | 105% | 110% | 109% | 99.3%
O=C(NN1C(=O)/C(=C/C=C/c2ccc([N+](=O)[O-])o2)SC1=S)c1ccccc1O | 3.37% (active) | -4.22% (active) | -68.2% (active) | -98.8% (active) | -100% (active) | -9.85% (active) | -95.5% (active) | -100% (active) | -5.32% (active) | -0.0269% (active) | -59.4% (active) | -91.3% (active) | -89.7% (active) | -69.5% (active) | -49.7% (active) | -68.5% (active) | -97% (active) | -83.5% (active) | -75.4% (active)
CN(C)c1ccnc(CNCCSC2(c3ccccc3)c3ccccc3C=Cc3ccccc32)c1 | -52.6% (active) | -48% (active) | -45.1% (active) | 1.39% (active) | 16.8% | 6.47% (active) | 11.1% | -58.6% (active) | -34% (active) | -61.6% (active) | -32% (active) | -47.1% (active) | -86.3% (active) | -76.1% (active) | -75.8% (active) | -38.8% (active) | -77.3% (active) | -61% (active) | -55.3% (active)
CCOP(=O)(OCCCl)c1nc(-c2ccc(C)cc2)oc1NCc1ccccc1 (centres undefined) | 66.8% | 43.2% | 78.7% | 98.4% | 68.3% | 91% | 62.4% | 75% | 74.6% | 63.8% | 48.1% | 92% | 87.2% | 86.5% | 50.3% | 63.3% | 94.6% | 77.6% | 62.9%
